Our source for the outcome and AC50 values is PubChem BioAssay (EPA / NIEHS).

The structures appear in SMILES notation. Records with an inconclusive call do not appear. Active and inactive are the calls of the source. Rule for the calls: active = hit-call score of the fitted dose curve at least 0.9, where 1 is the maximum; inconclusive = response in the unintended direction; inactive = score below 0.9.

Assay [1] has as its target human Rho Associated Coiled-coil Containing Protein Kinase 1 (ROCK1), ROCK1 (gene 6093) (UniProt Q13464). Briefly: NVS_ENZ_hROCK1: NovaScreen (NVS) Enzymatic Assay for human Rho Associated Coiled-coil Containing Protein Kinase 1 (ROCK1) (AID 2283214). Summed up: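 Cell-free recombinant human ROCK1 activity assay; fluorescent substrate and product separated by electrophoretic mobility shift, read 1 h after dosing. Screened in duplicate at 25 uM; loss of signal versus DMSO baseline scored as inhibition.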

The target in assay [2] is human Sirtuin 3 (SIRT3), SIRT3 (gene 23410) (UniProt Q9NTG7). The experiment in a line: NVS_ENZ_hSIRT3: NovaScreen (NVS) Enzymatic Assay for human Sirtuin 3 (SIRT3) (AID 2283222). Summed up: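 Cell-free enzyme assay with recombinant protein and fluorescent substrate, product separated by electrophoretic mobility shift; read 1 hour after dosing. Screened in duplicate at 25 uM, then singleton concentration-response up to 50 uM; loss of signal versus DMSO.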

The target in assay [3] is human Tropomyosin Receptor Kinase A (TRKA), NTRK1 (gene 4914) (UniProt P04629). The experiment in a line: NVS_ENZ_hTrkA: NovaScreen (NVS) Enzymatic Assay for human Tropomyosin Receptor Kinase A (TRKA) (AID 2283224). The method in brief: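 Recombinant human TrkA activity read after 1 h by fluorescence with electrophoretic mobility shift separating substrate and product. Primary screen in duplicate at 25 uM; actives were rerun in concentration-response up to 50 uM. Loss of signal versus DMSO.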

In assay [4] the test system is rat Monoamine Oxidase, MAO-A, Peripheral (MAOAP), gene 29253. Briefly: NVS_ENZ_rMAOAP: NovaScreen (NVS) Enzymatic Assay for rat Monoamine Oxidase, MAO-A, Peripheral (MAOAP) (AID 2283237). The method in brief:
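Rat liver mitochondrial membranes served as the MAO-A source, with enzyme activity measured by radiometric scintillation counting 1.17 hours after dosing. Loss of signal was fitted against DMSO; primary screen used 25 uM in duplicate, follow-up used concentration series.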

For assay [5], the target named is human Protein Tyrosine Phosphatase Receptor Type F (PTPRF), PTPRF (gene 5792) (UniProt P10586). Briefly: NVS_ENZ_hPTPRF: NovaScreen (NVS) Enzymatic Assay for human Protein Tyrosine Phosphatase Receptor Type F (PTPRF) (AID 2283213). The method in brief:
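Cell-free fluorescence enzyme assay with recombinant protein and substrate; product separated by electrophoretic mobility shift. Read 1 h after dosing, single 25 uM duplicate screen, then concentration-response up to 50 uM; loss of signal vs DMSO.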

Assay [6] deals with human Raf-1 Proto-Oncogene, serine/threonine Kinase (RAF1), RAF1 (gene 5894) (UniProt P04049). Briefly: NVS_ENZ_hRAF1: NovaScreen (NVS) Enzymatic Assay for human Raf-1 Proto-Oncogene, serine/threonine Kinase (RAF1) (AID 2283216). The method in brief: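 Cell-free recombinant kinase with specific fluorescent substrate, product separated by electrophoretic mobility shift; read 1 h after dosing. Primary screen at 25 uM in duplicate; hits then run in concentration-response up to 50 uM, fitted as loss of signal versus DMSO.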

The target in assay [7] is rat Adenylate Cyclase, Forskolin Stimulated, Adcy5 (gene 64532) (UniProt Q04400). Briefly: NVS_ENZ_rACFSKBinding: NovaScreen (NVS) Enzymatic Assay for rat Adenylate Cyclase, Forskolin Stimulated (AID 2283232). The method in brief: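 Rat forebrain membrane preparation, cell-free, read 1 h after dosing by filter-based scintillation counting. Primary screen in duplicate at 25 uM; actives (e.g. ≥30% inhibition) rerun in concentration-response up to 50 uM; fit versus DMSO.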

Assay [8] has as its target rat Acetylcholinesterase (AChE), Ache (gene 83817) (UniProt P37136). The experiment in a line: NVS_ENZ_rAChE: NovaScreen (NVS) Enzymatic Assay for rat Acetylcholinesterase (AChE) (AID 2283233). The method in brief:
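Rat brain membrane acetylcholinesterase activity measured colorimetrically 0.33 h after compound addition, loss of signal relative to DMSO. Primary screen in duplicate at 25 uM; actives re-run as concentration-response with 50 uM top concentration.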

The target in assay [9] is rat Constitutive Nitric Oxide Synthase (CNOS), Nos1 (gene 24598) (UniProt P29476). The experiment in a line: NVS_ENZ_rCNOS: NovaScreen (NVS) Enzymatic Assay for rat Constitutive Nitric Oxide Synthase (CNOS) (AID 2283236). The method in brief:
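Enzyme activity in rat brain membrane preparation, read 1 h after dosing by filter-based radiometric scintillation counting. Primary screen in duplicate at 25 uM; actives (e.g., ≥30% inhibition) then run in concentration-response up to 50 uM.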

Assay [10] addresses human Sirtuin 2 (SIRT2), SIRT2 (gene 22933) (UniProt Q8IXJ6). The experiment in a line: NVS_ENZ_hSIRT2: NovaScreen (NVS) Enzymatic Assay for human Sirtuin 2 (SIRT2) (AID 2283217). Summed up: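 Cell-free recombinant human SIRT2, fluorescent substrate with product separated by electrophoretic mobility shift, 1 hr. Screened in duplicate at 25 uM; hits rerun singly in concentration-response up to 50 uM, relative to DMSO.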

The target of assay [11] is human Tyrosine Protein Kinase Receptor Tie-2 (Tie2), TEK (gene 7010) (UniProt Q02763). Briefly: NVS_ENZ_hTie2: NovaScreen (NVS) Enzymatic Assay for human Tyrosine Protein Kinase Receptor Tie-2 (Tie2) (AID 2283225). Summed up: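 Recombinant human Tie2 kinase activity was read cell-free by fluorescence with electrophoretic mobility shift, 1 hour after dosing. The screen used 25 uM in duplicate, then concentration-response up to 50 uM. Signal loss was scored against DMSO.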

Assay [12] addresses rat Monoamine Oxidase, MAO-B, Central (MAOBC), Maob (gene 25750) (UniProt P19643). The experiment in a line: NVS_ENZ_rMAOBC: NovaScreen (NVS) Enzymatic Assay for rat Monoamine Oxidase, MAO-B, Central (MAOBC) (AID 2283238). Summed up:
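MAO-B activity in rat brain tissue preparation, cell-free, measured radiometrically by scintillation counting 1.17 h after dosing. Screened in duplicate at 25 uM; actives then in concentration-response up to 50 uM. Loss of signal versus DMSO scored.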

Assay [13] addresses human SRC Proto-Oncogene, Non-receptor Tyrosine Kinase (SRC), SRC (gene 6714) (UniProt P12931). Briefly: NVS_ENZ_hSRC: NovaScreen (NVS) Enzymatic Assay for human SRC Proto-Oncogene, Non-receptor Tyrosine Kinase (SRC) (AID 2283223). Summed up:
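Cell-free kinase activity assay with fluorescent substrate, product separated by electrophoretic mobility shift, read 1 h after dosing. Duplicate single point at 25 uM, then concentration-response up to 50 uM; loss of signal versus DMSO.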

Assay [14] has as its target rabbit Imidazoline 2 Central (I2C), CKB (gene 100009085) (UniProt P00567). Briefly: NVS_ENZ_rabI2C: NovaScreen (NVS) Enzymatic Assay for rabbit Imidazoline 2 Central (I2C) (AID 2283228). Summed up: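 Rabbit brain membranes, cell-free; readout by filter-based scintillation counting 1.5 hours after dosing, loss of signal vs DMSO. Initial duplicate test at 25 uM, then concentration-response with 50 uM top concentration.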

Assay [15] has as its target human Vascular Endothelial Growth Factor Receptor 3 (VEGFR3), FLT4 (gene 2324) (UniProt P35916). The experiment in a line: NVS_ENZ_hVEGFR3: NovaScreen (NVS) Enzymatic Assay for human Vascular Endothelial Growth Factor Receptor 3 (VEGFR3) (AID 2283229). Summed up:
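Cell-free recombinant VEGFR3 kinase reaction with fluorescent substrate, read 1 h after dosing by electrophoretic mobility shift separation of substrate and product. Single-concentration duplicate screen at 25 uM, then concentration-response up to 50 uM; loss of activity versus DMSO.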

Chain of rat Constitutive Nitric Oxide Synthase (CNOS), Nos1 (gene 24598) (P29476 whole entry, looked up): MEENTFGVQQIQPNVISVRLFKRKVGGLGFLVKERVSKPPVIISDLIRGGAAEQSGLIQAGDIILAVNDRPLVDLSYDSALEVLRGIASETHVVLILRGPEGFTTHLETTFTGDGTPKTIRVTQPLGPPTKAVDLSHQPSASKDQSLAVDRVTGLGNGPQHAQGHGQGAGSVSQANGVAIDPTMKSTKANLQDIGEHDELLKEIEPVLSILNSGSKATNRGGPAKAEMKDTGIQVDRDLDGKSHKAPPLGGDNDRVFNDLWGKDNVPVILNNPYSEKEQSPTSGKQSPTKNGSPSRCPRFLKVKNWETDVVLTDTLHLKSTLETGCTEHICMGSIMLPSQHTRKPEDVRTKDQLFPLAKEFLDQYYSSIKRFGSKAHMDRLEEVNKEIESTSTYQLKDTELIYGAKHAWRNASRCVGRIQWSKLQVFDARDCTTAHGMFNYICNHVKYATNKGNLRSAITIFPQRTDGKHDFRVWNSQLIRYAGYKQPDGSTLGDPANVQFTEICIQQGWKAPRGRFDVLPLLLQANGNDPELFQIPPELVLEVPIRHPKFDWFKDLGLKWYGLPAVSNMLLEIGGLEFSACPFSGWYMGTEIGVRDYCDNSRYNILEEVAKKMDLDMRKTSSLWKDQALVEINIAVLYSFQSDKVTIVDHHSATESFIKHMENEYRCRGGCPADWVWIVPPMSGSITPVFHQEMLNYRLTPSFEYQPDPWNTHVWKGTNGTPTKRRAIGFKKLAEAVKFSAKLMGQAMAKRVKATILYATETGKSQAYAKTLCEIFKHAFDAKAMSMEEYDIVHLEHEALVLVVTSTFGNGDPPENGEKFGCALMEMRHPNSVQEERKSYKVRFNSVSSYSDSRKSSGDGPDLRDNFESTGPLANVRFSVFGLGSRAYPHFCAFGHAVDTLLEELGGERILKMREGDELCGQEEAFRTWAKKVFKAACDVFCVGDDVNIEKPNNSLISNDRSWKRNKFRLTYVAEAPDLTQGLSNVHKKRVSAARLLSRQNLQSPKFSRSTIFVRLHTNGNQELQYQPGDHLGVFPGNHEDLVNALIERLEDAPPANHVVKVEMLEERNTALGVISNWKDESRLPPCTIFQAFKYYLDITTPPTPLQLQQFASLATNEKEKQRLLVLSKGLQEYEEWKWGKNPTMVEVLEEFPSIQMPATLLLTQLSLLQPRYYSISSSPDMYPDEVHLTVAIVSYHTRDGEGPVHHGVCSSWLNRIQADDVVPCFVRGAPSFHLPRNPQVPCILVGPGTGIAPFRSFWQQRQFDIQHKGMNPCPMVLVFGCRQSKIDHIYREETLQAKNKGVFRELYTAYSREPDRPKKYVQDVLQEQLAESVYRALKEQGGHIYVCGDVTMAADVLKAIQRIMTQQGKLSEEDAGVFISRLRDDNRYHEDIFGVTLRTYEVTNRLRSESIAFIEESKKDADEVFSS
Chain of human Protein Tyrosine Phosphatase Receptor Type F (PTPRF), PTPRF (gene 5792) (P10586 whole entry, looked up): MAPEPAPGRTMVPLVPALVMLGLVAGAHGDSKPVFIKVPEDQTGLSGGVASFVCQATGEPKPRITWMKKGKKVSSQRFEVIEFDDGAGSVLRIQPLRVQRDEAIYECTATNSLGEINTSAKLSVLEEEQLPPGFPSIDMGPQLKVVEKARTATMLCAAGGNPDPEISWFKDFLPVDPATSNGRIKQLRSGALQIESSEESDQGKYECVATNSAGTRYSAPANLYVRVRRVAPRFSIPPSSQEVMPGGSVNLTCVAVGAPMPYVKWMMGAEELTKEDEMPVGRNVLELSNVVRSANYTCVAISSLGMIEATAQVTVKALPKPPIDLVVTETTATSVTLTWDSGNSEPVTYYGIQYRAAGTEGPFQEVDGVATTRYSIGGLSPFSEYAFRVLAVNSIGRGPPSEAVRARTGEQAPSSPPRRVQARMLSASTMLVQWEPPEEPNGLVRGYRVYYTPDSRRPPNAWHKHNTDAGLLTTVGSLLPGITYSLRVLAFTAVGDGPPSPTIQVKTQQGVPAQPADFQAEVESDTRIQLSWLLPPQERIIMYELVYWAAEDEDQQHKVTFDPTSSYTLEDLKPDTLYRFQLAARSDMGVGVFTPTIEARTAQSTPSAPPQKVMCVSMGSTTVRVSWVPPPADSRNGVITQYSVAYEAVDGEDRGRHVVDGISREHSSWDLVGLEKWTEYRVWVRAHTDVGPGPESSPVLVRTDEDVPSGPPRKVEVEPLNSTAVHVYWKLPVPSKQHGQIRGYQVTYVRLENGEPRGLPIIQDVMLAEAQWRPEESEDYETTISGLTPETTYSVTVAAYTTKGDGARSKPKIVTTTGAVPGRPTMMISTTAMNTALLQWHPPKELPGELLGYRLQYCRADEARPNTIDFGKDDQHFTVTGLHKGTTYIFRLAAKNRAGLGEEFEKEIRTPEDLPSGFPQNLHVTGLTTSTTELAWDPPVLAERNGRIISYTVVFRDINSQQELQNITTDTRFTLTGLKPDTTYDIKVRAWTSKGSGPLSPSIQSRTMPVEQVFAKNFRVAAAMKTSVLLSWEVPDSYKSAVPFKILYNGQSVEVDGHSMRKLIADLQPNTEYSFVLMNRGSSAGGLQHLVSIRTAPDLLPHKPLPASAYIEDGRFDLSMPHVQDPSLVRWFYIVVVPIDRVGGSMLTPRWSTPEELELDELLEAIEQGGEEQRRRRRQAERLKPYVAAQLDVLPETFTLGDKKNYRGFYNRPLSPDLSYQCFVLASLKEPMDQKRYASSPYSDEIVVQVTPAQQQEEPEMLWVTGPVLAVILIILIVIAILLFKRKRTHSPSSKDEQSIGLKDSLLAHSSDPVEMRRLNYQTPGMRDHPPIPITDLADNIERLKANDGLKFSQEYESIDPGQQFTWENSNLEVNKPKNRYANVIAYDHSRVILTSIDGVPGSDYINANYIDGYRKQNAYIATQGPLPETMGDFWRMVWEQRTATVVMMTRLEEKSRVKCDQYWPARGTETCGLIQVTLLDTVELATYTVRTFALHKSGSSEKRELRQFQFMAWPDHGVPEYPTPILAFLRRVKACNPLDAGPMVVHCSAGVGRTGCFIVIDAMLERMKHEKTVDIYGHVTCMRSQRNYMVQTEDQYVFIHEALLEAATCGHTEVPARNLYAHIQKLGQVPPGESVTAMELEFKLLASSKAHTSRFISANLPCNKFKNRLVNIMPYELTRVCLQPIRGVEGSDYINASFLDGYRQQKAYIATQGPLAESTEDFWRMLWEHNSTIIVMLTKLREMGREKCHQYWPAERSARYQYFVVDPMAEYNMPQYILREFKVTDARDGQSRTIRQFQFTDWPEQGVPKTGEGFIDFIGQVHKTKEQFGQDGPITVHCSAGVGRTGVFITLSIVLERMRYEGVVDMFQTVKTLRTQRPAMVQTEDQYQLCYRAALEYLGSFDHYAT
Chain of human Raf-1 Proto-Oncogene, serine/threonine Kinase (RAF1), RAF1 (gene 5894) (P04049 whole entry, looked up): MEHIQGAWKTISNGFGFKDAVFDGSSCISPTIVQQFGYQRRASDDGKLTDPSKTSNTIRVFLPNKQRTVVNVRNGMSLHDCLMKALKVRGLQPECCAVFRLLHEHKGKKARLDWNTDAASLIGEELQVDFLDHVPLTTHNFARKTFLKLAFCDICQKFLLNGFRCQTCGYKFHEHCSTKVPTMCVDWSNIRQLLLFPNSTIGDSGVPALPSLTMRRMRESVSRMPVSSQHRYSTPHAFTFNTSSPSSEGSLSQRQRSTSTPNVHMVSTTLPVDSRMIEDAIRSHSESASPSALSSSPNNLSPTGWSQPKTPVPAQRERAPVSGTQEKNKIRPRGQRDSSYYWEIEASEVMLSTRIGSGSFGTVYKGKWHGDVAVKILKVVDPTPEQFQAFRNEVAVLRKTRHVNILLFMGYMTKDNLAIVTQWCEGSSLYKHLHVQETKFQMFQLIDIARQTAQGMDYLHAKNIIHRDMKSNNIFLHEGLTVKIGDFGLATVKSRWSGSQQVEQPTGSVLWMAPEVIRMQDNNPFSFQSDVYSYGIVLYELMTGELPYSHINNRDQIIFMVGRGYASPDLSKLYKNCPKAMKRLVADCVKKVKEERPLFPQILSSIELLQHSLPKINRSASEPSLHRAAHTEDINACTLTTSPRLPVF
Chain of human Sirtuin 3 (SIRT3), SIRT3 (gene 23410) (Q9NTG7 whole entry, looked up): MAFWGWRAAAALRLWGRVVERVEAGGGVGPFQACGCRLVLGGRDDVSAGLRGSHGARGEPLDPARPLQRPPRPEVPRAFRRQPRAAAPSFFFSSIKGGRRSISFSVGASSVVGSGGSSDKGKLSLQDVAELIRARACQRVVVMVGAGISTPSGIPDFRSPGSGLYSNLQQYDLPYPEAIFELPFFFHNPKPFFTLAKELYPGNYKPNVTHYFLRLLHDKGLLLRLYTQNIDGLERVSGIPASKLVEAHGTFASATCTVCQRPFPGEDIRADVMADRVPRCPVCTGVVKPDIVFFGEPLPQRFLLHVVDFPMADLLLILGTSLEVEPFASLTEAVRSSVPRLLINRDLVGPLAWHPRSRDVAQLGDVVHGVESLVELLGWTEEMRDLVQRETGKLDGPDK
Chain of human Sirtuin 2 (SIRT2), SIRT2 (gene 22933) (Q8IXJ6 whole entry, looked up): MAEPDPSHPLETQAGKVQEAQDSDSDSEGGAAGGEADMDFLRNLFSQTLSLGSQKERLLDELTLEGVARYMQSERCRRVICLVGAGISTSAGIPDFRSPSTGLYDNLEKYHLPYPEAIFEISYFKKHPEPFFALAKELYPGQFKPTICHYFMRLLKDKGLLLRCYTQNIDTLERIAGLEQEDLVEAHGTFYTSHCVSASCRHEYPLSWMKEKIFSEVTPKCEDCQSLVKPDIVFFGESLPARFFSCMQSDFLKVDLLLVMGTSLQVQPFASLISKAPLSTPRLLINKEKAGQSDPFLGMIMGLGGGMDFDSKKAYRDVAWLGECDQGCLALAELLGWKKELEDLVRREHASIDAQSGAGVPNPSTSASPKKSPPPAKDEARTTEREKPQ

For `CCOP(=S)(OCC)Oc1nc(Cl)n(C(C)C)n1`, in assay [1], the result was inactive.

With `CCCCC(C#N)(Cn1cncn1)c1ccc(Cl)cc1` (stereo not given), the results for the AC50 in [2] and in assay [3] were 10.4 µM (active) and 19.5 µM (active), respectively. In addition, the compound was called inactive in [4].

Consider `COP(=S)(OC)SCn1nnc2ccccc2c1=O`, for which the call in [5], in [6], in assay [7], in [8], in assay [9] and in assay [4] was inactive.

For `COC(=O)N(C(=O)N1CO[C@@]2(C(=O)OC)Cc3cc(Cl)ccc3C2=N1)c1ccc(OC(F)(F)F)cc1`, the AC50 – broadly, the midpoint of the concentration-response curve, whichever way the signal moves – in assay [3] is 28.7 µM (active).

In the case of `COP(=S)(OC)Oc1ccc([N+](=O)[O-])c(C)c1`, the AC50 in assay [10] is 12.1 µM (active).

`CC1(C)C(C=C(Cl)Cl)C1C(=O)OC(C#N)c1cccc(Oc2ccccc2)c1` (stereo not given): the outcome in assay [6], in assay [2] and in [11] was inactive.

Take `N#Cc1c(Cl)cccc1Cl`: the compound was classed as inactive in assay [5]. The AC50 in assay [12] was 25 µM (active).

Consider `COC(=O)c1c(C(F)F)nc(C(F)(F)F)c(C2=NCCS2)c1CC(C)C`, for which the result in assay [6], in [9] and in assay [4] was inactive.

`CCC(C)n1c(=O)[nH]c(C)c(Br)c1=O` (stereo not given): in [5], the compound was classed as inactive.

Consider `CN/C(=N\[N+](=O)[O-])NCc1cnc(Cl)s1`, for which the compound was classed as inactive in assay [6].

Turning to `CCCN(CC)CC1COC2(CCC(C(C)(C)C)CC2)O1` (stereo not given), in [13], the call was inactive. The AC50 in assay [14] was 13 µM (active).

For the compound `CCCCC(O)(Cn1cncn1)c1ccc(Cl)cc1Cl` (stereo not given), the AC50 in [10] was 15.9 µM (active); in assay [3], 21.9 µM (active). In addition, the compound was called inactive in [2].

`CS(=O)(=O)c1ccc(C(=O)C2C(=O)CCCC2=O)c([N+](=O)[O-])c1`: the compound was called inactive in assay [6], in assay [15] and in assay [9].
